The campaign covered roughly 110,000 compounds. About 230 (0.21%) showed an effect of 50% or more. Only a selection was taken, and strong results are over-represented in it overall.
target: DPAP1 (Plasmodium falciparum, UniProt Q8IIJ9); test: primary screen, percent inhibition; read by cleavage of a fluorogenic dipeptide substrate; higher = more effect of the substance; design: species or system P. falciparum D10 trophozoite lysates; single well
Method: HTS was performed in black 384-well plates. The first and last two columns of each plate contained our negative (DMSO) and positive (10 μM JCP410) controls, and the 20 central columns the test compounds at 10 μM. Compounds were first diluted 50-fold into assay buffer (50 mM sodium acetate, 5 mM MgCl2, 10 mM β-mercaptoethanol, and 0.1% CHAPS, pH 5.5) from a 10 mM DMSO stock plates. One microliter of this 200 μM intermediate stock plate was dispensed into the assay plate. […] After 30 min, the reaction was quenched with 20 μL of 0.5 M acetic acid, and the fluorescent intensity measured at 523 nm (λex = 492 nm) using an Analyst HT multimode plate reader (Molecular Devices).
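Note: 30 min substrate incubation versus DMSO and 10 µM JCP410 controls.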

Sequence of DPAP1 (Q8IIJ9 whole entry, looked up): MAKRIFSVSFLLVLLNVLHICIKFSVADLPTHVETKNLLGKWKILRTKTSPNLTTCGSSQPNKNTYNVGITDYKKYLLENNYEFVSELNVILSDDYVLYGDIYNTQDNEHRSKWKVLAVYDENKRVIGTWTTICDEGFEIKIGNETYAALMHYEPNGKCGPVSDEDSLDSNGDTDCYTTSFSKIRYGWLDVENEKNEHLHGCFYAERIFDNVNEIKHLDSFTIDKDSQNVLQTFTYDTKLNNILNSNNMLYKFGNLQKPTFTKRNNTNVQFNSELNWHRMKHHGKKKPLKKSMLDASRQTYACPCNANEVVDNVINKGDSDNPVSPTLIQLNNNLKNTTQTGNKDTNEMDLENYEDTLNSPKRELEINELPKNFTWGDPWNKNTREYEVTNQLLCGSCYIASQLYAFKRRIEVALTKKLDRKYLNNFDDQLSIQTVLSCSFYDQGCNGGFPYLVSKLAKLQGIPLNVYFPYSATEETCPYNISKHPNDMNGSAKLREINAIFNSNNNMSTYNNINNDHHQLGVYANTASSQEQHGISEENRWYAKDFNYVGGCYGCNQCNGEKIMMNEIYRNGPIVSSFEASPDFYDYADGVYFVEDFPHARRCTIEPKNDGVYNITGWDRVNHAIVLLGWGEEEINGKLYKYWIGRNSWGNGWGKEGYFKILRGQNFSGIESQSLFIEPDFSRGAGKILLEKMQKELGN

| SMILES | % Inhibition @ 10 uM [%] |
| --- | --- |
| COc1ccc2ccccc2c1C1CC(=O)N2CN(C)CSC2=C1C#N (stereo not drawn) | 36.5 |
| N#Cc1c(C(F)(F)F)cc(-c2cccs2)nc1SCC(=O)Nc1ccccn1 | 2.44 |
| CC1CCCCC1NC(=O)c1cnn2c(C(F)(F)F)cc(-c3cccs3)nc12 (stereo not drawn) | 4.36 |
| Cc1cccc(-n2c(C)cc(/C=C3\C(=N)N4N=C(S(C)(=O)=O)SC4=NC3=O)c2C)c1 | 52.6 |
| CCCCCCCc1c(C#N)c(N)nc(S)c1C#N | 71.3 |
| CCCC(=O)n1nc2c3c(cccc31)C(=O)c1ccccc1-2 | -2.75 |
| COc1ccc2nc(Cl)c(C3CC(c4ccc(Cl)cc4)=NN3C(C)=O)cc2c1 (stereo not drawn) | 4.18 |
| CCOc1ccc(C2CC(=O)N3CN(C(C)c4ccccc4)CSC3=C2C#N)cc1 (stereo not drawn) | 53.1 |
| Cc1cccc(Oc2nc3ccccn3c(=O)c2/C=C(\C#N)c2nc3ccccc3[nH]2)c1 | 6.78 |
| CCSc1nc(-c2ccc(OC)cc2)cc(C(F)(F)F)c1C#N | -1.4 |
| O=C1NC(=O)/C(=C\c2ccc(-c3ccc(Cl)cc3)o2)S1 | 6.08 |
| Cc1ccc2c(c1)-c1onc(C(=O)NCc3ccccc3Cl)c1CO2 | 0.589 |
| COc1ccc(Br)cc1C1CC(=O)N2CN(C)CSC2=C1C#N (stereo not drawn) | 58.8 |
| O=C1c2cccnc2C(=O)N1c1ccccc1-c1ccccc1 | -2.29 |
| CSc1ccc(CN2CCN(c3cccc(Cl)c3)CC2)cc1 | 0.847 |
| CCCCSCCCNC(=O)C1CCC(CNS(=O)(=O)c2ccc(C)cc2)CC1 (stereo not drawn) | 5.47 |
| CN1CCN(C(=O)c2ccc(Cn3c(SCc4ccccc4F)nc4ccncc43)cc2)CC1 | -1.92 |
| Cc1cc(C(=O)NCCc2ccccc2)c2c(C)nn(-c3ccccc3)c2n1 | -6.46 |
| COc1ccc(CCNC(=O)c2noc3c2COc2ccc(C)cc2-3)cc1OC | -4.07 |
| COc1ccc(CC(=O)Nc2sc3c(c2C(N)=O)CCCC3)cc1 | 2.13 |
| CC(C)n1c(NC2CCCCC2)nc2c1c(=O)[nH]c(=O)n2C | -1.11 |
| OC(c1ccccc1)c1nc2ccccc2[nH]1 (stereo not drawn) | 3.87 |
| Cc1nc2c(=O)oc3ccccc3c2n1C | 4.35 |
| CCCCCn1c(Br)nc2c1c(=O)[nH]c(=O)n2C | 4.41 |
| NC(=O)c1c(NC(=O)C23CC4CC(CC(C4)C2)C3)sc2c1CCCCC2 | 52.3 |
| CC1(C)OCCN1C(=O)C(=O)c1c[nH]c2ccccc12 | -2.68 |
| O=C(c1ccccc1)c1conc1C(=O)c1ccc(Br)cc1 | 4.52 |
| Cc1cc2c(c(S)n1)C(=O)O/C2=C\c1ccco1 | 67.6 |
| CCOc1ccc(C(=O)CCNCCC(=O)O)cc1 | 44.5 |
| COc1ccc(-c2cc(-c3ccc(OC)cc3)c3c(N)c(C(N)=O)sc3n2)cc1 | 19.8 |
